# “And” between values parts separate entries of the source, which are not always exact repeats. Equal entries are not always repeated. The source made the active and inactive calls. Cut-off read from the data, not from the text of the source: active = parasite load remaining mostly below about 12% (no sharp cut-off); inactive = mostly above about 10%.
# Experiment: P. berghei load reduction in hepatocytes – cell-based, HepG2, luciferase luminescence, HepG2 viability, primary screen (AID 624349);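 note: 100% = mean of DMSO negative control wells on the same plate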
# Settings: P. berghei liver stage in HepG2, luciferase luminescence, concentration not given here; parasite load remaining: stronger effect = lower value; viability: measured here: HepG2 viability without parasites
Compound,parasite load remaining,viability
O=C(O)c1cc(O)c(O)c(O)c1,50.3% (inactive),100%
Cc1c(C(N)=O)cc([N+](=O)[O-])cc1[N+](=O)[O-],143% (inactive),90.9%
Nc1ccc(S(=O)(=O)Nc2ccc(Cl)nn2)cc1,128% (inactive) and 127% (inactive) and 54.3% (inactive),105% and 69.3% and 92.4%
CCCc1cc(C(N)=S)ccn1,145% (inactive) and 18.2% (inactive),83.8% and 63%
CCCCC(CC)CN1CN(CC(CC)CCCC)CC(C)(N)C1 (stereo unspecified),136% (inactive) and 95.8% (inactive) and 66.4% (inactive),98.8% and 69.2% and 87.2%
C[N+]12CCC(CC1)C(OC(=O)C(O)(c1ccccc1)c1ccccc1)C2 (stereo unspecified),89.9% (inactive) and 72% (inactive) and 63.2% (inactive),98.6% and 73% and 99.2%
C=CCSCC1Nc2cc(Cl)c(S(N)(=O)=O)cc2S(=O)(=O)N1 (stereo unspecified),134% (inactive) and 105% (inactive) and 42.5% (inactive),102% and 73.3% and 104%
Oc1c(Cl)cc(Cl)cc1Sc1cc(Cl)cc(Cl)c1O,21.9% (inactive) and 0.17% (inactive),65.4% and 70%
CCOc1ccc(Cc2nccc3cc(OCC)c(OCC)cc23)cc1OCC,28.9% (inactive) and 13.1% (inactive),78.6% and 42.8%
O=C1C(O)=C(O)C(=O)C(O)=C1O,67.5% (inactive) and 145% (inactive) and 28.2% (inactive),94.1% and 90.9% and 99%
Oc1ccc(Cl)c2cccnc12,109% (inactive) and 39.2% (inactive),67.1% and 81.7%
COc1ccc(C2C(=O)c3ccccc3C2=O)cc1,126% (inactive) and 58.9% (inactive),68.9% and 89%
C[C@@](Cc1ccc(O)c(O)c1)(NN)C(=O)O,47.3% (inactive),129%
O=C(O)c1ccccc1OP(=O)(O)O,79.1% (inactive) and 102% (inactive),101% and 71.6%
Nc1ccc(N=Nc2ccccc2)c(N)n1,122% (inactive) and 140% (inactive) and 51.9% (inactive),90.8% and 67.3% and 81.9%
C=CCc1ccc(O)c(OC)c1,91.2% (inactive) and 49.1% (inactive),77.2% and 96.4%
COc1ccc(-c2cc(C(F)F)nn2-c2ccc(S(N)(=O)=O)cc2)cc1F,70.5% (inactive),97.2%
Cc1c(NC(=O)c2cccnc2)c(=O)n(-c2ccccc2)n1C,43.9% (inactive) and 167% (inactive) and 109% (inactive),47% and 88.9% and 92.6%
COc1ccc2cc1Oc1ccc(cc1)C[C@H]1c3c(cc4c(c3Oc3cc5c(cc3OC)CCN(C)[C@@H]5C2)OCO4)CCN1C,105% (inactive),82.3%

Compound,parasite load remaining,viability
CN1CCCN=C1COC(=O)C(O)(c1ccccc1)C1CCCCC1 (stereo unspecified),69.1% (inactive) and 57.9% (inactive),80.4% and 101%
O=C(OCC(O)CO)c1ccccc1Nc1ccnc2cc(Cl)ccc12 (stereo unspecified),9.85% (inactive) and 91.3% (inactive) and 74.6% (inactive),47.1% and 73.6% and 92%
Cc1cc(=O)[nH]c(=S)[nH]1,70.4% (inactive),92%
COc1cccc(OC)c1C(=O)N[C@@H]1C(=O)N2[C@@H]1SC(C)(C)[C@@H]2C(=O)O,72.2% (inactive) and 53.5% (inactive),72.9% and 91.1%
O=C1c2cccc(O)c2C(=O)c2c(O)cccc21,32.6% (inactive),96.2%
CC(=O)N(O)CCCCCNC(=O)CCC(=O)N(O)CCCCCNC(=O)CCC(=O)N(O)CCCCCN,87.4% (inactive) and 82.1% (inactive) and 111% (inactive),104% and 70.2% and 87.4%
CC1(C)O[C@@H]2C[C@H]3[C@@H]4C[C@H](F)C5=CC(=O)CC[C@]5(C)[C@H]4[C@@H](O)C[C@]3(C)[C@]2(C(=O)CO)O1,156% (inactive),105%
COc1cc(NS(=O)(=O)c2ccc(N)cc2)ncn1,84.2% (inactive) and 61.4% (inactive) and 48% (inactive),97.9% and 64.7% and 90.8%
Cc1onc(-c2ccccc2)c1C(=O)N[C@@H]1C(=O)N2[C@@H]1SC(C)(C)[C@@H]2C(=O)O,27.2% (inactive),72.5%
CCCCOc1ccc(CC(=O)NO)cc1,13.5% (inactive) and 151% (inactive) and 84.2% (inactive),47.8% and 71.4% and 91%
CCC(=O)O[C@H]1[C@H](O[C@@H]2[C@@H](C)[C@H](O[C@H]3C[C@@](C)(OC)[C@@H](O)[C@H](C)O3)[C@@H](C)C(=O)O[C@H](CC)[C@@](C)(O)[C@H](O)[C@@H](C)C(=O)[C@H](C)C[C@@]2(C)O)O[C@H](C)C[C@@H]1N(C)C,85.6% (inactive) and 40.4% (inactive),67.9% and 93.1%
CC(=O)Nc1ccc(OCC(O)CNC(C)C)cc1 (stereo unspecified),80.4% (inactive) and 87% (inactive) and 55.4% (inactive),110% and 75.8% and 108%
Cc1c(N(C)CS(=O)(=O)O)c(=O)n(-c2ccccc2)n1C,109% (inactive) and 141% (inactive) and 63.8% (inactive),100% and 88.3% and 95.6%
CC(=O)Nc1ccccc1,92.8% (inactive) and 37.4% (inactive),71.9% and 93.5%
O=C(CCCCC(=O)Nc1c(I)cc(I)c(C(=O)O)c1I)Nc1c(I)cc(I)c(C(=O)O)c1I,81.3% (inactive),93.2%
O=C(O)c1ccccc1C(=O)Nc1ccc(S(=O)(=O)Nc2nccs2)cc1,89% (inactive) and 53.5% (inactive) and 22.8% (inactive),103% and 81.4% and 87.5%
Cc1c(NC(C)C)c(=O)n(-c2ccccc2)n1C,102% (inactive) and 160% (inactive),100% and 89.9%
CC[C@]12CCCN3CCc4c(n(c5ccccc45)[C@@](O)(C(=O)OC)C1)[C@@H]32,27.1% (inactive) and 109% (inactive),48.5% and 87%
Cc1cc(C)cc(OCC2CNC(=O)O2)c1 (stereo unspecified),135% (inactive) and 58.1% (inactive),90% and 111%

# — PubChem BioAssay
